What all share (assay type): functional
In assay [1] the test system is Plasmodium falciparum. As to the kind of experiment: GSK_TCMDC: Inhibition of Plasmodium falciparum 3D7 in whole red blood cells, using parasite LDH activity as an index of growth. Test compounds present at 2uM.
In assay [2] the test system is Plasmodium falciparum. As to the kind of experiment: GSK_TCMDC: Inhibition of Plasmodium falciparum Dd2 in whole red blood cells, using parasite LDH activity as an index of growth. Test compounds present at 2uM.
The subject of a further assay is HepG2. As to the kind of experiment: GSK_TCMDC: Percent inhibition of human HepG2 cell line. Test compounds present at 10uM.

SMILES strings stand for the structures.

The term Inhibition denotes the drop in the measured response relative to a control, in per cent. High values mean a strong effect, low ones a weak effect. For the compound `CNCCNCc1cccc(-c2ccc(-c3nc4cccc(C)c4[nH]3)cc2)c1.O=C(O)C(F)(F)F`, the Inhibition turned out to be 98% with Plasmodium falciparum [1], 21% with Plasmodium falciparum [2] and 17% in the assay on HepG2.
In the same order, the values of `Cc1nnsc1C(=O)Nc1ccc(-c2ccc(-c3nc4ccccc4[nH]3)s2)cc1` are 92%, 38% and 49%.
On the same counts, the results for `Fc1ccc(CNc2ccc3ncc(-c4cccnc4)n3n2)cc1` are 87%, 7% and 7%.
For `CC(C)Cn1c(Sc2ccc(C#N)c([N+](=O)[O-])c2)nnc1-c1ccccc1Cl`, the Inhibition in the assay with Plasmodium falciparum [1] came out at 93%; with Plasmodium falciparum [2], 46%; with HepG2 it was 18%.
Turning to `COc1ccc(CCNCCCCCCNCCc2ccc(OC)c(OC)c2Cl)c(Cl)c1OC.Cl`, the Inhibition with Plasmodium falciparum [1] came to 96%; in the assay on Plasmodium falciparum [2], 0%; in the assay with HepG2, 19%.
`Cl.O=C(NCCCCN1CCC(c2ccc(OC(F)(F)F)cc2)CC1)c1ccc(NC(=O)c2ccc(Cl)cc2)cc1`: the Inhibition in the assay on Plasmodium falciparum [1] is 99%; with Plasmodium falciparum [2], 98%; in the assay with HepG2, 24%.
As for `CCCCOc1ccc(-n2c(Nc3ccccc3)nc3cc(S(N)(=O)=O)ccc32)cc1`, the Inhibition turned out to be 90% in the assay on Plasmodium falciparum [1], 72% with Plasmodium falciparum [2] and 0% in the assay with HepG2.
Take `c1ccc(CNc2nc(NCCc3c[nH]cn3)nc(N3CCCC4CCCCC43)n2)cc1` (configuration not stated): the Inhibition in the assay with Plasmodium falciparum [1] came out at 98%; in the assay with Plasmodium falciparum [2] it was 100%; with HepG2, 0%.
For `COc1ccc2ncc(C#N)c(CCN3CCC(NCc4ccc5c(c4)OCCO5)CC3)c2c1.Cl`, the Inhibition with Plasmodium falciparum [1] is given as 96%; with Plasmodium falciparum [2], 31%; in the assay on HepG2 it was 12%.
In the same order, the values of `COc1cc(F)c2ncc(F)c([C@@H](O)CN3CCC(NCc4cc5c(cn4)OCCO5)CC3)c2c1.Cl` are 100%, 88% and 1%.
On the same counts, the results for `CCC(C)CC(=O)Nc1ccc(OC)c(S(=O)(=O)N[C@@H]2CCN(C#N)C2)c1` (some centres not stated) are 94%, 77% and 16%.
On the same counts, the results for `Cn1c(N=C2NC3(c4ccccn4)NC(=Nc4nc5ccccc5n4C)NC3(c3ccccn3)N2)nc2ccccc21.O=C(O)C(F)(F)F` (configuration not stated) are 99%, 44% and 12%.
In the case of `O=C(Nc1cccc(-c2cccc(-c3nc4cc(C(F)(F)F)ccc4[nH]3)c2)c1)c1ccncc1`, the Inhibition was determined as 100% in the assay on Plasmodium falciparum [1], 61% in the assay with Plasmodium falciparum [2] and 52% with HepG2.
As to `C[C@H](NC(=O)C1CCCC1)C(=O)Nc1ccc(-c2ccc(-c3nc4cc(C(F)(F)F)ccc4[nH]3)cc2)cc1`, the values for the Inhibition in the assay on Plasmodium falciparum [1], in the assay with Plasmodium falciparum [2] and in the assay with HepG2 were 99%, 70% and 34%, respectively.
In the same order, the values of `Cc1ccc(-n2cc(CNCCc3nc(C)c[nH]3)c(-c3ccc(F)cc3)n2)cc1` are 86%, 12% and 15%.
In the same order, the values of `CC(C)(O)CC(C)(C)c1cc(Cl)ccc1O` are 96%, 1% and 5%.
In the same order, the values of `COc1ccccc1-c1sccc1C(=O)NC1(c2cc(Cl)cc(Cl)c2)CCCC1` are 88%, 95% and 0%.
Consider `Cc1cccc2nc(-c3ccc(-c4ccc(NC(=O)NC5CC5c5ccccc5)cc4)cc3)[nH]c12` (configuration not stated), for which the Inhibition in the assay with Plasmodium falciparum [1] came out at 96%; with Plasmodium falciparum [2], 3%; in the assay with HepG2, 28%.
In the same order, the values of `COc1ccc(NC(=O)[C@H](CC(C)C)Nc2ccnc(NCCc3ccc(F)cc3)n2)cc1.O=C(O)C(F)(F)F` are 86%, 22% and 0%.
Consider `O=C(Cc1c[nH]cn1)Nc1cccc(-c2ccc(-c3nc4cc(F)ccc4[nH]3)s2)c1`, for which the figures for the Inhibition with Plasmodium falciparum [1], with Plasmodium falciparum [2] and with HepG2 were 100%, 94% and 4%, respectively.
On the same counts, the results for `CC(C)N1CCC(N(Cc2ccc(-c3ccc(C(F)(F)F)cc3)cc2)C(=O)Cn2c(CCc3cccc(F)c3F)cc(=O)c3cn(C)nc32)CC1.O=C(O)C(O)C(O)C(=O)O` are 89%, 78% and 100%.
In the same order, the values of `Cc1ncccc1C(=O)Nc1ccc(-c2cccc(-c3nc4cccc(C)c4[nH]3)c2)cc1` are 95%, 31% and 6%.
On the same counts, the results for `C=CCOc1ccc2ccccc2c1CNCCCCCCNCc1c(OCC=C)ccc2ccccc12.CS(=O)(=O)O` are 100%, 98% and 99%.
Take `COc1cc(C(=O)N2CCOC(CCN3CCC(Cc4ccc(F)cc4)CC3)(c3ccc(Cl)c(Cl)c3)C2)cc(OC)c1OC` (configuration not stated): the Inhibition in the assay with Plasmodium falciparum [1] was found to be 88%; with Plasmodium falciparum [2] it was 58%; in the assay with HepG2 it was 44%.
In the same order, the values of `O=C(/C=C/c1ccc(C(F)(F)F)cc1)N1CCC(CCN2CCC(c3c[nH]c4ccccc34)CC2)CC1` are 100%, 77% and 70%.
With `CC(C)(C)c1cc2cc(Nc3ccnc4cc(-c5nccs5)ccc34)ccc2[nH]1.Cl`, the values for the Inhibition in the assay on Plasmodium falciparum [1], in the assay on Plasmodium falciparum [2] and with HepG2 were 100%, 97% and 5%, respectively.
As to `CN(C)CCOc1ccc(/C(=C(/CCCn2ccnc2)c2ccccc2)c2ccc(O)cc2)cc1`, the results for the Inhibition with Plasmodium falciparum [1], in the assay on Plasmodium falciparum [2] and with HepG2 were 100%, 99% and 13%, respectively.
On the same counts, the results for `COc1cc(Cc2cnc(N)nc2N)cc(OC)c1OCCCCC(=O)O.Cl` are 88%, 0% and 0%.
In the same order, the values of `Cc1cccc2c(/C=C/C(=O)NC3CCC(CCN4CCc5ccc(C#N)cc5CC4)CC3)c[nH]c12.Cl` (configuration not stated) are 91%, 49% and 18%.
On the same counts, the results for `C[C@H](N[C@H]1CCCc2c1[nH]c1ccc(Br)cc21)c1ccccc1.Cl` are 96%, 95% and 58%.
As for `CC(C)CN1CCC(COc2ccc3ncn(-c4cc(O[C@H](C)c5ccccc5C(F)(F)F)c(C(N)=O)s4)c3c2)CC1`, the Inhibition came out at 97% with Plasmodium falciparum [1], 86% with Plasmodium falciparum [2] and 46% with HepG2.
In the same order, the values of `COc1ccc2nccc([C@@H](O)CN3CCC(NC/C=C/c4cccnc4)CC3)c2c1.CS(=O)(=O)O` are 100%, 19% and 0%.
On the same counts, the results for `CC(C)c1ccc(NC(=O)c2cccc(CN3CCCN(Cc4cccc(O)c4)CC3)c2)cc1.O=C(O)C(F)(F)F` are 97%, 33% and 25%.
For the compound `O=C(Nc1ccc(C(F)(F)F)cc1)c1ccc(S(=O)(=O)NC2CCN(CC3CCCCC3)C2)cc1.O=C(O)C(F)(F)F` (configuration not stated), the Inhibition with Plasmodium falciparum [1] was 99%; in the assay on Plasmodium falciparum [2] it was 16%; with HepG2, 33%.
On the same counts, the results for `Cl.NC(=O)Nc1ccc2cn[nH]c2c1` are 97%, 0% and 4%.
On the same counts, the results for `CN(C)C(=O)c1ccc(CN(Cc2ccc3c(c2)OCCO3)Cc2ccc3c(c2)OCO3)cc1` are 89%, 95% and 0%.
In the same order, the values of `CC(=O)Nc1cccc(C(=O)Nc2cccc(-c3ccc(-c4nc5cc(F)ccc5[nH]4)s3)c2)c1` are 94%, 30% and 88%.
As for `Nc1ncc(-c2ccc(F)cc2)c2ccc(-c3cccc(F)c3)cc12`, the Inhibition in the assay on Plasmodium falciparum [1] was 99%; in the assay with Plasmodium falciparum [2], 89%; in the assay on HepG2 it was 34%.
Consider `C[C@@H](Oc1cc(-n2cnc3ccc(NC(=O)NC(C)(C)C)cc32)sc1C(N)=O)c1ccccc1Cl`, for which the Inhibition in the assay on Plasmodium falciparum [1] was determined as 95%; in the assay on Plasmodium falciparum [2], 97%; in the assay on HepG2, 28%.
On the same counts, the results for `CCC(C)(C)C1CCc2[nH]c3ccccc3c(=O)c2C1` (configuration not stated) are 97%, 96% and 16%.
In the same order, the values of `CCc1cc(NC2CCN(C)CC2)nc(Nc2ccc(C)cc2)n1` are 95%, 11% and 3%.
In the same order, the values of `CNCCNCc1cccc(-c2ccc(-c3nc4ccccc4[nH]3)s2)c1.O=C(O)C(F)(F)F` are 99%, 9% and 8%.
As for `Cc1ccc2nc3sc(C(=O)NCCCN4CCC(N5CCCCC5)CC4)cc3cc2c1`, the Inhibition with Plasmodium falciparum [1] is given as 100%; in the assay with Plasmodium falciparum [2] it was 71%; in the assay with HepG2 it was 11%.
On the same counts, the results for `CN1CCc2cc(NS(=O)(=O)c3ccc(-c4ccc(Cl)cc4)cc3)c(OCCCN3CCCCC3)cc2CC1.Cl` are 100%, 100% and 91%.
On the same counts, the results for `COc1ccc2nccc([C@@H](O)CN3CCC(NCc4cc5oc(=O)[nH]c5cc4F)CC3)c2c1.O=C(O)C(=O)O` are 99%, 4% and 0%.
For `CCC(CC)(Cc1ccccc1)NC(=O)[C@H](Cc1ccc(OC)c(OC)c1)Nc1ccc(C#N)c2ccccc12.O=C(O)C(F)(F)F`, the results for the Inhibition in the assay with Plasmodium falciparum [1], with Plasmodium falciparum [2] and in the assay with HepG2 were 90%, 69% and 16%, respectively.
On the same counts, the results for `Cc1cc(N[C@@H](Cc2ccccc2)C(=O)NC2CCCC2)nc(NCCc2ccc(F)cc2)n1.O=C(O)C(F)(F)F` are 100%, 61% and 21%.
On the same counts, the results for `CN(C)S(=O)(=O)c1ccc(N2CCN(CCC3(c4cccc(F)c4)CCN(C(=O)C(C)(C)C)CC3)CC2)c2nonc12` are 91%, 85% and 8%.
Consider `COc1ccc(Cn2c(N3CCN(S(=O)(=O)c4ccc(OC)cc4)CC3)nc3c2c(=O)n(CC2CC2)c(=O)n3CC2CC2)cc1`, for which the Inhibition with Plasmodium falciparum [1] is recorded as 92%; in the assay with Plasmodium falciparum [2] it was 39%; in the assay on HepG2, 0%.

For the origin of these results see ChEMBL document CHEMBL1157539, “Thousands of chemical starting points for antimalarial lead identification” (Nature, 2010).
